From PubChem
Shown are actives, neighbours in structure and some others; about 3.6% of the full set was active somewhere.
D1 antag = antagonists of human D1 dopamine receptor; HEK293 TREx D1 cells, calcium flux, dopamine EC80; hits give low values; activity change, negative = inhibition, % at 10 µM; hit rate 3.2% among 360,000; in the data active = activity change below about -30%; also: % is scaled to controls: 0 for no effect and ±100 for the full control effect
Target sequence (P21728 whole entry, looked up): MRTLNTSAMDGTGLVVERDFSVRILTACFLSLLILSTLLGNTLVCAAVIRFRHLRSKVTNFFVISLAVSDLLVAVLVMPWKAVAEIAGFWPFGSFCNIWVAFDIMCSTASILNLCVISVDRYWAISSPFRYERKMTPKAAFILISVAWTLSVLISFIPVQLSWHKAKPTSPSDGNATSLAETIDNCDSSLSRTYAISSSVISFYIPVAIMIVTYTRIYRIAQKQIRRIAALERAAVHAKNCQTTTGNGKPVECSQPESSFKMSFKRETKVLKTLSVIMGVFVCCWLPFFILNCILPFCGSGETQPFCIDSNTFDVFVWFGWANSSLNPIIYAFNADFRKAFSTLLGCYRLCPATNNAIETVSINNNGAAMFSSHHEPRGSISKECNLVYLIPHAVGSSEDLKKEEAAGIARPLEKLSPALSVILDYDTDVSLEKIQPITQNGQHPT
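Kinetic fluorescence of a calcium dye serves as the read-out. D1-expressing Hek293 Trex cells, induced overnight at 30 C, are exposed to compound for 180 s before an EC80 dopamine addition, then read 180 s further.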
TRHR ag = agonists of human TRH receptor. P34981. TRHR cells, calcium flux fluo-8, FDSS agonist mode. activation, % at 2 µM. hit rate 0.18% among 360,000. AID 493084; also: 0% is about no effect
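Fluo-8-loaded TRHR cells; 10 s baseline, compound added, kinetic Ca2+ fluorescence read 1/s, agonist mode.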
D1 agonist = activates the human D1 dopamine receptor; P21728; HEK293 T-REx D1 cells, calcium flux, agonist mode; activation, % at 2 µM; hit rate 1% among 360,000; AID 504660; also: 0% is about no effect
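Inducible HEK293 T-REx D1 cells, force-coupled to calcium signalling, were plated at 4000 cells/well with tetracycline and held overnight at 30 C. After no-wash calcium dye loading, compound-evoked calcium rise over 180 s flagged agonists.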
D1 potentiator = human D1 dopamine receptor positive modulation. P21728. HEK293 TREx D1 cells, calcium flux, dopamine EC20 potentiation. potentiation, % at 10 µM. hit rate 0.036% among 360,000. AID 504651; in the data active = potentiation above about 30%; also: 0% is about no effect
LDHA inh = LDHA (human) enzyme inhibition; P00338; purified LDHA, NADH/diaphorase-resazurin fluorescence; hits give low values; activity change, % (values are at about 110 or 230 µM); hit rate 0.15% among 480,000; AID 1347041; in the data active = activity change below about -30%; inconclusive = mostly about -25% to -30%;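 also: plate controls were DMSO wells for no effect and wells without enzyme for full effect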
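Enzyme activity of human lactate dehydrogenase 5 (2 nM; 0.06 mM NADH, 0.2 mM pyruvate, 5 min, RT) is measured via a resazurin/diaphorase fluorescence readout of residual NADH.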
TRHR enhancer = allosterically enhances the human TRH receptor. hit rate 0.66% among 360,000. enhancement, % at 2 µM. TRHR cells, fluo-8 calcium fluorescence, EC20 TRH enhancement. P34981; in the data active = enhancement above about 30%; also: 0% is about no effect
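Enhancer read-out: after compound pinning and an initial kinetic agonist-mode read, an EC20 of TRH (10 nM final) was injected and fluo-8 calcium signal (Ex 480/Em 530) followed at 1 s/cycle for 100 cycles in TRHR-expressing cells.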
* = called active by the depositor; ? = inconclusive; / = no result given; ! = not active in a repeat. Rule as the data show it, unless noted: active = activation above about 30%; inactive = the rest.

SMILES | D1 antag | TRHR ag | D1 agonist | D1 potentiator | LDHA inh | TRHR enhancer
CCn1c(CC(=O)Nc2ccccc2F)nnc1SCC(=O)Nc1ccccc1F | / | / | / | / | 8.3 | /
CC(=O)NNC(=S)Nc1cc(Cl)ccc1Cl | / | / | / | / | 1.2 | /
CCOC(=O)c1sc2nc(CC(=O)OC)nc(N(C)CCc3ccccn3)c2c1C | -30.3* | -0.1 | 0.1 | -7.6 | -1.5 | 1.3
COc1cc(NC(=O)Nc2c(NC3CCCCC3)c3ccccc3oc2=O)cc(OC)c1 | / | / | / | / | -11.2 | /
CN(C)n1cccc1/C=C(\C#N)S(=O)(=O)c1cccc(Cl)c1 | -35.2* | -0.1 | 5.7 | -8.5 | -8.7 | -10.3
CCOc1ncccc1CNC(=O)C1CCN(S(=O)(=O)c2cccnc2)CC1 | / | / | / | / | -2.1 | /
CCOc1ccc(/C=C/C(=O)OCC(=O)NCCc2ccc(OCC)c(OCC)c2)cc1OC | 10.4 | 0.4 | 0.2 | -2.2 | -6.3 | -1.9
CC1(C)CC(=O)C2=C(C1)OC(/N=C/N1CCCC1)=C(C#N)C2c1ccccc1 (stereo not drawn) | -95.0* | -0.5 | -0.8 | -11.9 | -10.5 | -17.8
O=C(Cc1cc(=O)[nH][nH]1)N/N=C/C(Cl)=C/c1ccccc1 | 0.8 | -0.3 | 31.2*! | 1.9 | 0.8 | -0.4
COc1ccc(CNC(=O)c2cccc(NC(=O)N3CCSc4ncccc43)c2)cc1 | -17.3 | 0.4 | 0.6 | -1.9 | -17.0 | -0.3
O=C(Nc1ccccc1)c1ccc(NN=C2CCCCC2)c([N+](=O)[O-])c1 | / | / | / | / | -0.1 | /
O=C(C1CC(Cl)CN1S(=O)(=O)c1ccc(Cl)cc1)N1CCOCC1 (stereo not drawn) | -36.2* | 0.5 | -0.6 | -5.2 | -7.9 | -6.3
CCO/C=N/c1c(C#N)c(CC#N)nn1-c1ccccc1 | -33.0* | 0.4 | 2.5 | -5.6 | 5.5 | -1.0
COc1cc(/C=C(/C#N)c2nc3ccccc3[nH]2)cc2c1OCCO2 | / | / | / | / | 6.0 | /
Brc1ccc(-c2noc(COc3ccc4ccccc4c3)n2)o1 | -52.4* | -0.3 | 27.1 | -6.5 | -0.8 | 14.5
CCOc1ccc(NC(=O)CN(C)C(=O)c2cc(-c3cccs3)nn2-c2ccccc2)cc1OCC | -57.0* | -0.6 | 0.7 | -3.9 | -3.5 | -4.5
Cc1ccc(C2=[N+]([O-])C3(CCCC/C3=N\O)N(O)C2(C)C)o1 (stereo not drawn) | / | / | / | / | -2.0 | /
COC(=O)c1ccc(-n2c(/C=C\c3cccc(Br)c3)nc3ccccc3c2=O)cc1 | -31.7* | -0.1 | 4.4 | -1.6 | 3.0 | 0.3
Cc1ccc(NC(=O)C2CCC(N3C(=O)C4CCCCC4C3=O)CC2)cc1 (stereo not drawn) | -3.5 | 0.0 | 2.0 | -6.3 | -11.6 | 5.5
CCCn1c(-c2nonc2N)nc2ccccc21 | -61.9* | 0.3 | 0.9 | -7.3 | -7.4 | -4.0
CCOC(=O)NC1c2ccccc2Oc2ccccc21 | -33.2* | -1.4 | -0.4 | -1.9 | -9.4 | -1.1
CS(=O)(=O)N1CCC(C(=O)Nc2ccc(Cl)c(Cl)c2)CC1 | -59.0* | 4.2 | 19.8 | -4.8 | -10.8 | -12.2
O=C(CSc1cccc2cccnc12)N/N=C/c1ccc(F)cc1 | -49.9* | -1.0 | 1.8 | -9.3 | -6.2 | 5.2
COc1ccc(C)cc1Nc1n[n+](-c2ccccc2)c(-c2ccc(N(C)C)cc2)s1 | -56.8* | 0.6 | 1.2 | -19.1 | 3.0 | -8.0
CCN1CCOC(=O)C1CC(=O)Nc1ccc(C(C)=O)cc1 (stereo not drawn) | -3.7 | -4.1 | 0.9 | 2.0 | 1.4 | 1.3
SMILES | D1 antag | TRHR ag | D1 agonist | D1 potentiator | LDHA inh | TRHR enhancer
Cc1cccc(N(CC(=O)NCCSCc2cccc(Cl)c2)S(=O)(=O)c2ccccc2)c1C | -11.7 | 3.5 | 30.9* | -0.6 | -4.1 | -16.4
O=c1cc(-c2ccccc2F)oc2ccc(F)cc12 | / | / | / | / | 3.0 | /
Cc1ccccc1NC1=C/C(=N\S(=O)(=O)c2cccs2)c2ccccc2C1=O | 10.7 | -0.3 | 1.1 | -1.6 | 38.0 | -8.6
COc1ccc(C(=O)NCc2nnc(SCC(=O)N3CCc4ccccc43)n2Cc2ccccc2)cc1 | -30.1* | 0.4 | 2.9 | -2.5 | -4.4 | 9.8
O=C(NCc1ccncc1)c1cc(F)c(F)cc1Cl | -39.7* | -0.4 | 0.4 | -3.9 | -14.0 | -2.0
CCOCCCNC(=O)C1CCN(c2nc3ccc(C)cc3[nH]2)CC1 | -45.7* | -0.2 | 0.2 | 4.5 | -2.2 | 4.2
CCc1noc(C)c1C(=O)OCC(=O)NC(C)c1ccccc1 (stereo not drawn) | -16.2 | -0.6 | 0.6 | -1.6 | -8.2 | 1.7
COC(=O)/C(N=Nc1c(C)n(C)n(-c2ccccc2)c1=O)=C(\C)O | -8.7 | -0.2 | 0.6 | 1.2 | -4.0 | 33.0*
CC(=O)Nc1ccc(Nc2cc(-c3ccccc3)nc3ncnn23)cc1 | -9.6 | -0.6 | -0.2 | -1.6 | -1.3 | 38.0*
CCC(=O)Nc1ccc(Cl)c(-c2nc3cc(C)ccc3o2)c1 | / | / | / | / | -3.0 | /
CCCCCC(=O)N1CC2(CC(c3cccc(NC(=O)CC(c4ccccc4)c4ccccc4)c3)=NO2)C[C@@H]1C(N)=O (stereo partly drawn) | -47.1* | 0.7 | 9.3 | -4.0 | -1.3 | -3.0
COc1ccccc1CNC(=O)CCc1c(C)nc2c(c(C)nn2-c2ccc(C)c(C)c2)c1C | -72.8* | 0.9 | -2.4 | -2.6 | -4.1 | -3.4
CCCCN1CCc2c([nH]c3ccccc23)C1=O | -5.2 | -0.2 | 1.3 | 0.2 | -1.9 | 1.2
Cc1ccccc1-c1cc(=O)c2cc(NC(=O)C3CCCCC3)ccc2o1 | / | / | / | / | -2.3 | /
CC(Sc1ccccn1)C(=O)Nc1ccc(Cl)cc1 (stereo not drawn) | / | / | / | / | 1.5 | /
CC(C)CN(CC(C)C)C(=S)NCc1ccco1 | / | / | / | / | -8.2 | /
CCO[C@H]1OC(C(=O)NC2CC2)=C[C@@H](c2ccc(Br)cc2)[C@@H]1CCCO | -58.8* | -0.6 | -0.1 | -6.2 | 0.4 | 1.2
CCNC(=S)NNC(=O)c1cc(-c2ccccc2C)nc2ccccc12 | -11.3 | -0.7 | 1.4 | 5.4 | -7.8 | -7.3
CC(C)C[C@H](NC(=O)OC(C)(C)C)c1nnc(SCc2cccc(F)c2)o1 | -13.4 | 0.1 | 30.6* | 6.2 | 7.4 | 4.0
Cc1cc(-c2ccc(C)c(S(=O)(=O)Nc3cccc(CN4CCCC4)c3)c2)on1 | -60.7* | 0.4 | 2.7 | -10.8 | -5.6 | -5.1
Cc1ccc(CNCc2ccc(-c3ccc(C(C)O)cc3)o2)cc1 (stereo not drawn) | / | / | / | / | -12.3 | /
CN(C)S(=O)(=O)c1ccc2nc(NC(=O)c3cccnc3)sc2c1 | 5.1 | 0.0 | 1.6 | -1.7 | -2.1 | -4.6
OCC1(CCOc2ccccc2)CCN(Cc2ccccc2C(F)(F)F)CC1 | 4.0 | 0.7 | 9.0 | 0.0 | -0.9 | -0.8
Cc1ccsc1/C=C1\Oc2cc(OC(=O)C(C)(C)C)ccc2C1=O | / | / | / | / | -0.8 | /
O=C(Nc1ccc(Cl)cc1Cl)c1cc(S(=O)(=O)N2CCC3(CC2)OCCO3)ccc1F | -40.9* | 0.1 | 1.9 | -2.7 | -0.2 | -3.4
O=C(CCN1C(=O)COc2ccccc21)NCCCN1CCN(c2ccccc2F)CC1 | -39.8* | 0.6 | 0.1 | -5.0 | -2.4 | -2.9
CN(C)CC(C)(C)CNS(=O)(=O)CC12CCC(CC1=O)C2(C)C (stereo not drawn) | -75.0* | 0.6 | -1.3 | 0.1 | -7.2 | 2.7
COc1ccc(S(=O)(=O)N(CC(=O)NCCc2ccccc2)c2ccc(Cl)cc2)cc1 | -20.5 | -1.4 | 40.4* | -2.6 | -13.5 | 3.8
COc1cc(OC)c(NC(=O)Nc2cccc(OCc3cc(=O)n4ccccc4n3)c2)cc1Cl | -40.0* | 0.1 | 2.3 | -5.8 | -4.8 | 1.4
